Holding throughout (experiment): PBM; 200 nM protein, PBS
Settings in all cases: dsDNA, one strand shown

Experiment [1] deals with T1, PAX4 (Homo sapiens, UniProt O43316 9-242, R200K).
T1 sequence: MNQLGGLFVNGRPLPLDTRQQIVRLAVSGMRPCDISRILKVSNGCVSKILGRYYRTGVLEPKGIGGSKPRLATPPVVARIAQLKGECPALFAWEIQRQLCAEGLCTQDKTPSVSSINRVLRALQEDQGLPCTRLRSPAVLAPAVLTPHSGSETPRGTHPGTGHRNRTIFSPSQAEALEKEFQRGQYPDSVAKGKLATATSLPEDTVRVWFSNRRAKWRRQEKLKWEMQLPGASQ

The target of experiment [2] is T2, PAX4 (Homo sapiens, UniProt O43316 9-242).
T2 sequence: T1 sequence with K192R

The target of experiment [3] is T3, PAX4 (Homo sapiens, UniProt O43316 9-242, F177V).
T3 sequence: T1 sequence with F169V, K192R

Experiment [4] has as its target T4, PAX4 (Homo sapiens, UniProt O43316 9-242, F177Y).
T4 sequence: T1 sequence with F169Y, K192R

In experiment [5] the target is T5, PAX4 (Homo sapiens, UniProt O43316 9-242, R227W).
T5 sequence: T1 sequence with K192R, R219W

For experiment [6], the target named is T6, PAX4 (Homo sapiens, UniProt O43316 9-242, R200Q).
T6 sequence: T1 sequence with K192Q

The target in the next experiment is CRX (Homo sapiens, UniProt O43186 26-111, R41L).
Chain of CRX (O43186 26-111 R41L): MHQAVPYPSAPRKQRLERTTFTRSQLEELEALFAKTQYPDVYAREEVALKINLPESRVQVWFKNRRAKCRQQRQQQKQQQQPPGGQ

Numbering of substitutions follows the chain as printed.

In the case of AGTGTTAG, the binding signal with PAX4 [1] was 10.5 upbm affinity estimate (log intensity, higher = more binding, comparable within an allelic series); with PAX4 [2], 10.6 upbm affinity estimate (log intensity, higher = more binding, comparable within an allelic series); with PAX4 [3], 9.92 upbm affinity estimate (log intensity, higher = more binding, comparable within an allelic series); in the experiment with PAX4 [4], 10 upbm affinity estimate (log intensity, higher = more binding, comparable within an allelic series); with PAX4 [5], 10.1 upbm affinity estimate (log intensity, higher = more binding, comparable within an allelic series).

In the case of TAGTATAA, the binding signal with PAX4 [1] was 10.7 upbm affinity estimate (log intensity, higher = more binding, comparable within an allelic series); in the experiment with PAX4 [2] it was 10.8 upbm affinity estimate (log intensity, higher = more binding, comparable within an allelic series); with PAX4 [6], 10.8 upbm affinity estimate (log intensity, higher = more binding, comparable within an allelic series); with PAX4 [5] it was 10.5 upbm affinity estimate (log intensity, higher = more binding, comparable within an allelic series).

Consider TGTATTAA, for which the binding signal in the experiment with PAX4 [1] is 11.7 upbm affinity estimate (log intensity, higher = more binding, comparable within an allelic series); in the experiment with CRX, 10.9 upbm affinity estimate (log intensity, higher = more binding, comparable within an allelic series).

Regarding GCCGCGCC, the binding signal with PAX4 [1] was 9.1 upbm affinity estimate (log intensity, higher = more binding, comparable within an allelic series); with PAX4 [2], 9.1 upbm affinity estimate (log intensity, higher = more binding, comparable within an allelic series); with PAX4 [6] it was 9.18 upbm affinity estimate (log intensity, higher = more binding, comparable within an allelic series); with PAX4 [3], 9.12 upbm affinity estimate (log intensity, higher = more binding, comparable within an allelic series); with PAX4 [4], 9.11 upbm affinity estimate (log intensity, higher = more binding, comparable within an allelic series); with PAX4 [5] it was 9.16 upbm affinity estimate (log intensity, higher = more binding, comparable within an allelic series).

In the case of CCCGCGCG, the binding signal with PAX4 [1] was 9.26 upbm affinity estimate (log intensity, higher = more binding, comparable within an allelic series); in the experiment with PAX4 [2] it was 9.11 upbm affinity estimate (log intensity, higher = more binding, comparable within an allelic series); in the experiment with PAX4 [6] it was 9.18 upbm affinity estimate (log intensity, higher = more binding, comparable within an allelic series); with PAX4 [3] it was 9.01 upbm affinity estimate (log intensity, higher = more binding, comparable within an allelic series); in the experiment with PAX4 [4] it was 9.06 upbm affinity estimate (log intensity, higher = more binding, comparable within an allelic series); in the experiment with PAX4 [5], 9.19 upbm affinity estimate (log intensity, higher = more binding, comparable within an allelic series).

For ATTACCCG, the binding signal in the experiment with PAX4 [1] is 10.6 upbm affinity estimate (log intensity, higher = more binding, comparable within an allelic series); in the experiment with PAX4 [2], 11 upbm affinity estimate (log intensity, higher = more binding, comparable within an allelic series); with PAX4 [3], 9.93 upbm affinity estimate (log intensity, higher = more binding, comparable within an allelic series); with PAX4 [4], 9.92 upbm affinity estimate (log intensity, higher = more binding, comparable within an allelic series); in the experiment with PAX4 [5] it was 10.1 upbm affinity estimate (log intensity, higher = more binding, comparable within an allelic series).

Take CATGTTAG: the binding signal in the experiment with PAX4 [1] was 10.7 upbm affinity estimate (log intensity, higher = more binding, comparable within an allelic series); with PAX4 [2], 10.8 upbm affinity estimate (log intensity, higher = more binding, comparable within an allelic series); with PAX4 [6], 10.7 upbm affinity estimate (log intensity, higher = more binding, comparable within an allelic series); in the experiment with PAX4 [3], 10.1 upbm affinity estimate (log intensity, higher = more binding, comparable within an allelic series); with PAX4 [4] it was 10.2 upbm affinity estimate (log intensity, higher = more binding, comparable within an allelic series); with PAX4 [5], 10.3 upbm affinity estimate (log intensity, higher = more binding, comparable within an allelic series).

As for CGACCTGC, the binding signal in the experiment with PAX4 [1] is 9.47 upbm affinity estimate (log intensity, higher = more binding, comparable within an allelic series); with PAX4 [2], 9.54 upbm affinity estimate (log intensity, higher = more binding, comparable within an allelic series); in the experiment with PAX4 [6], 9.42 upbm affinity estimate (log intensity, higher = more binding, comparable within an allelic series); with PAX4 [3], 9.26 upbm affinity estimate (log intensity, higher = more binding, comparable within an allelic series); with PAX4 [4] it was 9.33 upbm affinity estimate (log intensity, higher = more binding, comparable within an allelic series); with PAX4 [5], 9.35 upbm affinity estimate (log intensity, higher = more binding, comparable within an allelic series).

Turning to ATGAATTA, the binding signal with PAX4 [1] is 11.7 upbm affinity estimate (log intensity, higher = more binding, comparable within an allelic series); in the experiment with PAX4 [2], 12.2 upbm affinity estimate (log intensity, higher = more binding, comparable within an allelic series); with PAX4 [6], 11.8 upbm affinity estimate (log intensity, higher = more binding, comparable within an allelic series); with PAX4 [3] it was 10.7 upbm affinity estimate (log intensity, higher = more binding, comparable within an allelic series); with PAX4 [4], 11.2 upbm affinity estimate (log intensity, higher = more binding, comparable within an allelic series); with PAX4 [5], 11 upbm affinity estimate (log intensity, higher = more binding, comparable within an allelic series).

In the case of ACGTATTA, the binding signal with PAX4 [1] is 11.7 upbm affinity estimate (log intensity, higher = more binding, comparable within an allelic series); with PAX4 [4], 11 upbm affinity estimate (log intensity, higher = more binding, comparable within an allelic series); in the experiment with PAX4 [5], 11.1 upbm affinity estimate (log intensity, higher = more binding, comparable within an allelic series).
